# Assay results: PubChem BioAssay AID1159580 (chemical genetic matrix, 2015)
# The campaign covered roughly 5,500 compounds. About 2,000 (36%) were called active. Not shown: some 18% with an inconclusive outcome. The list shows a part of the results. Unmarked numbers belong to inactive results. No stated cut-off is given here; in the data, active means normalized growth mostly below about 0.91 (no sharp cut-off); inconclusive means no clear call, values can overlap the other calls; inactive means mostly above about 0.92.
# Test: chemical genetic growth profiling, strain panel (AID 1159580);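 further: tested at 20 µM; growth read once vehicle control cultures reached saturation at 30 °C; 1 = growth at the plate median or of vehicle wells; lower values mean less growth of the strain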
# Details: S. cerevisiae deletion strains, growth OD
structure (smiles),measurement,setting,value
CCC(c1ccc(O)cc1)C(CC)c1ccc(O)cc1 (stereo not drawn),normalized growth,"locus YAL013W, strain DEP1, active compounds read low",0.998
same,normalized growth,"locus YAL021C, strain ccr4, active compounds read low",0.93
same,normalized growth,"locus YAL026C, strain drs2, active compounds read low",0.835 (active)
same,normalized growth,"locus YAL030W, strain snc1, active compounds read low",0.918 (active)
same,normalized growth,"locus YBL061C, strain skt5, active compounds read low",0.982
same,normalized growth,"locus YBR009C, strain hhf1, active compounds read low",0.77 (active)
same,normalized growth,"locus YBR021W, strain FUR4, active compounds read low",0.972
same,normalized growth,"locus YBR023C, strain chs3, active compounds read low",0.966
same,normalized growth,"locus YBR171W, strain sec66, active compounds read low",0.993
same,normalized growth,"locus YBR229C, strain ROT2, active compounds read low",0.993
same,normalized growth,"locus YBR231C, strain swc5, active compounds read low",0.989
same,normalized growth,"locus YBR279W, strain paf1, active compounds read low",0.95
same,normalized growth,"locus YCL011C, strain gbp2, active compounds read low",0.858 (active)
same,normalized growth,"locus YCL016C, strain dcc1, active compounds read low",0.95
same,normalized growth,"locus YCL029C, strain bik1, active compounds read low",0.987
same,normalized growth,"locus YCL061C, strain MRC1, active compounds read low",0.958
same,normalized growth,"locus YCL069W, strain vba3, active compounds read low",0.951
same,normalized growth,"locus YCR088W, strain abp1, active compounds read low",0.974
same,normalized growth,"locus YDL005C, strain med2, active compounds read low",0.92
same,normalized growth,"locus YDL035C, strain GPR1, active compounds read low",0.914
same,normalized growth,"locus YDL040C, strain nat1, active compounds read low",0.998
same,normalized growth,"locus YDL074C, strain BRE1, active compounds read low",0.878
same,normalized growth,"locus YDL101C, strain DUN1, active compounds read low",0.989
same,normalized growth,"locus YDL134C, strain PPH21, active compounds read low",0.998
same,normalized growth,"locus YDL185W, strain tfp1, active compounds read low",0.995
same,normalized growth,"locus YDL192W, strain arf1, active compounds read low",0.969
same,normalized growth,"locus YDR001C, strain nth1, active compounds read low",0.997
same,normalized growth,"locus YDR069C, strain doa4, active compounds read low",0.894 (active)
same,normalized growth,"locus YDR101C, strain arx1, active compounds read low",0.968
same,normalized growth,"locus YDR137W, strain rgp1, active compounds read low",0.415 (active)
same,normalized growth,"locus YDR150W, strain NUM1, active compounds read low",1.01
same,normalized growth,"locus YDR159W, strain sac3, active compounds read low",0.723 (active)
same,normalized growth,"locus YDR162C, strain NBP2, active compounds read low",0.931
same,normalized growth,"locus YDR195W, strain ref2",1.02
same,normalized growth,"locus YDR297W, strain sur2, active compounds read low",0.923
same,normalized growth,"locus YDR318W, strain mcm21, active compounds read low",0.944
same,normalized growth,"locus YDR334W, strain swr1, active compounds read low",1.02
same,normalized growth,"locus YDR335W, strain msn5, active compounds read low",0.938
same,normalized growth,"locus YDR388W, active compounds read low",0.966
same,normalized growth,"locus YDR392W, strain spt3, active compounds read low",0.743
same,normalized growth,"locus YDR502C, strain sam2, active compounds read low",0.959
same,normalized growth,"locus YEL003W, strain gim4, active compounds read low",0.891 (active)
same,normalized growth,"locus YEL037C, strain rad23, active compounds read low",1
same,normalized growth,"locus YEL061C, strain CIN8 (second series), active compounds read low",1
same,normalized growth,"locus YEL061C, strain CIN8, active compounds read low",1
same,normalized growth,"locus YER015W, strain faa2, active compounds read low",0.901 (active)
same,normalized growth,"locus YER016W, strain bim1, active compounds read low",0.94
same,normalized growth,"locus YER110C, active compounds read low",1.01
same,normalized growth,"locus YER111C, strain swi4, active compounds read low",1
same,normalized growth,"locus YER155C, strain BEM2 (second series), active compounds read low",0.942
same,normalized growth,"locus YER155C, strain BEM2, active compounds read low",1.02
same,normalized growth,"locus YER167W, strain BCK2, active compounds read low",0.972
same,normalized growth,"locus YFR010W, strain ubp6, active compounds read low",0.957
same,normalized growth,"locus YGL078C, strain dbp3, active compounds read low",0.976
same,normalized growth,"locus YGL086W, strain mad1, active compounds read low",0.958
same,normalized growth,"locus YGL167C, strain pmr1, active compounds read low",0.987
same,normalized growth,"locus YGL173C, strain kem1, active compounds read low",0.825 (active)
same,normalized growth,"locus YGL227W, strain vid30, active compounds read low",0.994
same,normalized growth,"locus YGL240W, strain doc1, active compounds read low",0.863 (active)
same,normalized growth,"locus YGL248W, strain PDE1, active compounds read low",0.998
same,normalized growth,"locus YGL253W, strain hxk2, active compounds read low",0.953
same,normalized growth,"locus YGR078C, strain PAC10, active compounds read low",0.952
same,normalized growth,"locus YGR135W, strain pre9, active compounds read low",0.968
same,normalized growth,"locus YGR229C, strain SMI1, active compounds read low",0.813
same,normalized growth,"locus YGR252W, strain gcn5, active compounds read low",0.902
same,normalized growth,"locus YHR013C, strain ard1, active compounds read low",1.21 [resistant] (active)
same,normalized growth,"locus YHR027C, strain rpn1, active compounds read low",0.933
same,normalized growth,"locus YHR030C, strain SLT2, active compounds read low",0.993
same,normalized growth,"locus YHR079C, strain IRE1 (second series), active compounds read low",0.971
same,normalized growth,"locus YHR094C, strain hxt1, active compounds read low",0.999
same,normalized growth,"locus YHR129C, strain ARP1, active compounds read low",1.01
same,normalized growth,"locus YHR142W, strain chs7, active compounds read low",0.911
same,normalized growth,"locus YHR200W, strain rpn10, active compounds read low",0.981
same,normalized growth,"locus YIL073C, strain SPO22, active compounds read low",0.951
same,normalized growth,"locus YIL125W, strain kgd1, active compounds read low",0.994
same,normalized growth,"locus YIR030C, strain dcg1, active compounds read low",1.01
same,normalized growth,"locus YJL092W, strain hpr5, active compounds read low",0.967
same,normalized growth,"locus YJL095W, strain BCK1 (second series), active compounds read low",0.799 (active)
same,normalized growth,"locus YJL095W, strain BCK1, active compounds read low",0.855
same,normalized growth,"locus YJL115W, strain asf1, active compounds read low",1.02
same,normalized growth,"locus YJL129C, strain trk1, active compounds read low",0.675 (active)
same,normalized growth,"locus YJL134W, strain LCB3, active compounds read low",0.999
same,normalized growth,"locus YJL154C, strain vps35, active compounds read low",0.996
same,normalized growth,"locus YJL164C, strain tpk1, active compounds read low",0.687 (active)
same,normalized growth,"locus YJL166W, strain qcr8, active compounds read low",0.812 (active)
same,normalized growth,"locus YJL168C, strain set2, active compounds read low",0.994
same,normalized growth,"locus YJL187C, strain SWE1 (second series), active compounds read low",0.964
same,normalized growth,"locus YJR043C, strain POL32, active compounds read low",0.999
